Data from PubChem BioAssay AID540259 (Broad Institute, 2011).
Measured potencies and affinities stand elsewhere. A number with no mark means an inactive call.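 Rule for the calls: active = cell killing, meaning signal decrease, with fitted half-maximal dose at or below ten times the top valid tested dose; inconclusive = poor fit, or flat curve with 30 to 70% signal loss; inactive = the rest.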

Test: ATP-based viability loss in HeLa cells – cell-based, CellTiter-Glo luminescence, cherry-pick samples, cytotoxicity control for MITF activator project, dose response (AID 540259);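 note: 0% = DMSO neutral control and -100% = mitoxantrone positive control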
Conditions: 24 h; series mostly up to 35 µM; activity change, negative = cytotoxicity: at the top concentration

| Structure (SMILES) | activity change, negative = cytotoxicity [%] |
| --- | --- |
| Cc1nc2c3cnn(-c4ccc(C)c(C)c4)c3ncn2n1 | -8.14 |
| CSc1ccccc1OCc1cc(C(=O)N[C@H]2CCCCNC2=O)no1 | 11.5 |
| O=C(NCCSc1ccccn1)c1ccc(Cl)cc1Cl | -8.41 |
| O=C(Cc1ccc(O)cc1)NC1CCCCCC1 | 1.55 |
| O=C(O)c1ccc(/C=C/c2ccc3cccc(O)c3n2)cc1 | 6.91 |
| CC(C)c1ccc(NC(=O)Cn2ncc3ccccc32)cc1 | 5.78 |
| O=C(Cc1ccccc1)Nc1nc(-c2cccs2)cs1 | -7.3 |
| COc1ccc(C2Nc3ccccc3C(=O)N2c2ccc(C)cc2)cc1Cn1nnc2ccccc21 (stereo unspecified) | 14.2 |
| CC(=O)c1cnc2c(-c3cccc(Br)c3)cnn2c1C | -3.45 |
| CCc1nnc(NS(=O)(=O)c2ccc(NC(=O)c3cccc(Cl)c3)cc2)s1 | 12.2 |
| c1ccc(-c2nc3ccccc3[nH]2)cc1 | -1.01 |
| COc1ccc(C(=O)Nc2cc3c4c(c2)CC(=O)N4CCC3)c(OC)c1 | 11.5 |
| C=CCc1c(C)nc(-c2ccccc2)nc1N/N=C/c1ccncc1 | -11.8 |
| COc1ccccc1NC(=O)Nc1nc2ccc(S(N)(=O)=O)cc2s1 | 12.1 |
| Cc1nn(-c2ccc(N3CCCCC3)nn2)c(C)c1CCC(=O)Nc1cccc(F)c1 | 4.81 |
| Cn1c(NC(=O)CCC2CCCCC2)cc(=O)n(C)c1=O | -12.8 |
| Nc1nc(COc2ccc3ccccc3c2)cs1 | 4.74 |
| CCN(CC)S(=O)(=O)c1cc(C(=O)Nc2cc(C)[nH]n2)ccc1Cl | 0.409 |

| Structure (SMILES) | activity change, negative = cytotoxicity [%] |
| --- | --- |
| Cc1ccccc1Nc1nc(N)nc(COC(=O)c2ccccc2)n1 | 11.2 |
| O=C(Nc1ccccc1)N1CCC(c2ccccc2)C1 (stereo unspecified) | -0.372 |
| CC(C)(C)C(=O)OCc1nc(-c2ccc(F)cc2)cs1 | 10 |
| COc1ccc(/C(C)=N/Nc2nncc3ccccc23)cc1 | -7.02 |
| CCCc1cc(C(=O)Nc2ccc(C(=O)OC)cc2)cs1 | -6.83 |
| COc1ccc(-c2ccc(C(=O)C3CC3)cc2)cc1 | 3.45 |
| C/C(=N/NC(=O)c1ccncc1)c1ccc(NC(=O)c2ccc(Cl)cc2Cl)cc1 | 1.99 |
| COc1ccc(-n2nc(C(=O)NCC(=O)N3CCN(c4ccccc4)CC3)c3ccccc3c2=O)c(OC)c1 | 1.45 |
| N#Cc1c(-c2ccc(Cl)cc2)ccn2nc(C3CCCCC3)nc12 | -3.42 |
| Cc1cc(C)n2nc(SCN3C(=O)c4ccccc4C3=O)nc2n1 | -0.893 |
| CCCCSc1nsc(NC(C)=O)n1 | 3.89 |
| c1ccc(CSCc2nc3ccccc3[nH]2)cc1 | 11.5 |
| Cc1cnc(NC(=O)Nc2ccc(Cl)cc2)s1 | 11.5 |
| COc1ccc(-c2c(C)nc3c(-c4ccsc4)cnn3c2N)cc1 | 0.683 |
| COC(=O)Cn1c(=NC(=O)c2ccc(Cl)s2)sc2cc(C)ccc21 | -6.41 |
| CCS(=O)(=O)N1Cc2ccccc2CC1C(=O)NCc1cccc(OC)c1 (stereo unspecified) | 3.08 |
| COc1ccc(NC(=O)n2ncc3cc(Cl)ccc32)cc1OC | 2.18 |
| Cc1nnc(NC(=O)c2ccc(N3CCCC3=O)cc2)s1 | 6.95 |
